Compound activity from PubChem.
Sm TGR block: qHTS Assay for the Inhibitors of Schistosoma Mansoni Peroxiredoxins; Schistosoma mansoni thioredoxin glutathione reductase (TGR), Q962Y6; Potency, µM (titrated, usually from 114 µM), for the others: at the highest dose activity change, negative = inhibition, hits mostly inhibitors; actives 3% (n = 360,000); purified TGR, DTNB reduction, TNB absorbance 405 nm; AID 485364, 2010; further: potency means the concentration at half of the fitted maximal effect; nearly all actives have a fitted effect of over 60% in size
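First, TGR (20 nM dispensed) and NADPH were mixed with compound. Second, a 15 min room-temperature incubation followed. Third, further NADPH and then DTNB were added to start the reaction. Finally, TNB absorbance was monitored kinetically.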
FBPA Giardia inh: qHTS Assay for Inhibitors of Fructose-1,6-bisphosphate Aldolase from Giardia Lamblia | A8B2U2 | purified Giardia FBPA | Potency, µM (top dose mostly 59.6 µM), for inactives: at the highest dose activity, negative = inhibition, hits mostly inhibitors | actives 0.71% (n = 290,000) | AID 2451, 2010; further: potency means the concentration at half of the fitted maximal effect; nearly all actives have a fitted effect of over 55% in size
Target sequence (A8B2U2 whole entry, looked up): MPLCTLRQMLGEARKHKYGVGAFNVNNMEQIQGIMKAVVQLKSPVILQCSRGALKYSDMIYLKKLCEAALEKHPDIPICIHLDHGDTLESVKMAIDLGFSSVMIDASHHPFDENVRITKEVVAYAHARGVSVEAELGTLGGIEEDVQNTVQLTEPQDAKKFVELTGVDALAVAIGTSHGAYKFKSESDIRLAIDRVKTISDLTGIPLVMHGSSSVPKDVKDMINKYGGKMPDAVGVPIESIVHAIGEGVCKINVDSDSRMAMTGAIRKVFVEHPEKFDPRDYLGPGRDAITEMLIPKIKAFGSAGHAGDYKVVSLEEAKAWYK
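Giardia FBPA (40 nM reagent) was preincubated 10 min at RT with compound (up to 57.5 uM final), then substrate plus GAPDH/TPI/NAD/arsenate coupling system with diaphorase/resazurin was added; resorufin fluorescence (525/598 nm) was read after 20 min.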
Pf growth 48h: Primary qHTS for delayed death inhibitors of the malarial parasite plastid, 48 hour incubation; AID 504832, 2011; P. falciparum luciferase growth in erythrocytes, 48 h; actives 5.9% (n = 310,000); Potency, µM (highest dose often 28.7 µM), without a hit: at the top dose activity change, negative = inhibition, most hits filed as inhibitors; further: potency means the concentration at half of the fitted maximal effect
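In quantitative HTS format, infected erythrocytes bearing luciferase-reporter parasites were treated for a single generation at 37 C. Luminescence after adding detection reagent served as the growth measure.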
Pf growth 96h: Primary qHTS for delayed death inhibitors of the malarial parasite plastid, 96 hour incubation. P. falciparum luciferase reporter growth, 96 h. Potency, µM (top dose mostly 28.7 µM), for inactives: top-dose activity change, negative = inhibition, usual class: inhibitors. actives 6.9% (n = 320,000). AID 504834, 2011; further: potency means the concentration at half of the fitted maximal effect
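Erythrocytes infected with luciferase-expressing P. falciparum were dispensed at 2% hematocrit and 0.05% parasitemia (final), then incubated with compounds 96 hours at 37 C in 5% CO2. Luminescence after detection reagent addition reported growth.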
HCMV inh: qHTS Assay for inhibitors of the human cytomegalovirus (HCMV). HFF cells, HCMV-luciferase reporter, 72 h; stronger effect = lower value. activity change, negative = inhibition, % at 57.5 µM. actives 4.5% (n = 410,000); in the data active means activity change below about -60%; inconclusive means no clear call, values can overlap the other calls; inactive means above about -39%
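Screen run at 2 compound doses on HFFs infected with reporter HCMV, MOI 1 PFU/cell. Luciferase activity from cell lysates at 72 h post infection gave inhibition relative to buffer-only and Salinomycin wells.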
* = called active by the depositor. Sampled rows, rich in hits. Any-hit rate of the full collection: about 14%. Unless noted, the call rests on the fitted dose curve; in most records, active means well fitted curve in the direction sought with a large enough effect; inconclusive means small, poorly fitted or top-dose-only effect, or another doubt; inactive means no such curve, though single readings can be large; an effect the other way counts as inactive or inconclusive. On the % scale 0 is the no-effect control and ±100 the full control effect.

For CCOC(=O)C(C)(C)N(Cc1ccccc1C)S(=O)(=O)c1ccc(Cl)c([N+](=O)[O-])c1 the results were Sm TGR block -0.2%, FBPA Giardia inh -3.9%, Pf growth 48h inconclusive, Pf growth 96h 2.62µM* and HCMV inh -31.8.
Screening Cc1ccc([C@H]2N[C@]3(CCCN(Cc4ccc(Br)cc4)C3=O)[C@H]3C(=O)N(Cc4ccccc4)C(=O)[C@@H]23)cc1 returned HCMV inh -10.1.
`COc1ccc(NC(=O)C2C3C=CC(O3)C2C(=O)NCc2cccnc2)cc1` (centres undefined) gave Sm TGR block -33.7%, FBPA Giardia inh -19.7%, Pf growth 48h 25.3%, Pf growth 96h 10.4µM* and HCMV inh 13.7.
Screening COc1ccc(CN(C)C(=O)c2cc(S(=O)(=O)Nc3ccccc3F)ccc2C)c(OC)c1 returned Sm TGR block -5.5%, FBPA Giardia inh -2.1%, Pf growth 48h 7.6%, Pf growth 96h inconclusive and HCMV inh 21.2.
Screening COCC1=C2c3ccccc3[C@@H]3CNC(=O)C3(C(=O)OC)C[C@@H]2n2c(=O)n(-c3ccccc3)c(=O)n2C1 (some centres undefined) returned FBPA Giardia inh 4.0%.
Screening CCOc1ccccc1NC(=O)CC1Nc2ccccc2NC1=O (centres undefined) returned Sm TGR block inconclusive, FBPA Giardia inh -1.8%, Pf growth 48h 2.33µM*, Pf growth 96h 3.29µM* and HCMV inh 16.6.
Nc1c(-c2ccccc2)cnn1-c1cccc([N+](=O)[O-])c1 was read as Sm TGR block -22.1%, FBPA Giardia inh -1.9%, Pf growth 48h 52.7%, Pf growth 96h 70.5% and HCMV inh -35.4.
For CCn1c(=O)[nH]c2cc(C(=O)Nc3cc(C)cc(C)c3)ccc2c1=O the results were FBPA Giardia inh 8.6%, Pf growth 48h 4.65µM*, Pf growth 96h 29.7% and HCMV inh -4.1.
For CC1CN=C(Nc2ccc(F)cc2)S1 (centres undefined) the results were Sm TGR block -5.2%, FBPA Giardia inh 8.9%, Pf growth 48h 4.1%, Pf growth 96h 12.7% and HCMV inh inconclusive.
`COc1ccccc1Cn1c(=S)[nH]c2cc(C(=O)NCC(OC)OC)ccc2c1=O` gave Sm TGR block 9.6%, FBPA Giardia inh -27.0%, Pf growth 48h inconclusive, Pf growth 96h 0.5% and HCMV inh -37.6.
CCn1c(SCc2nnc(-c3ccccc3)o2)nc2c1c(=O)n(C)c(=O)n2C was read as Sm TGR block 6.7%, FBPA Giardia inh 0.8%, Pf growth 48h 8.9% and Pf growth 96h 6.57µM*.
S=C1N(c2ccccc2)C(c2ccc(Cl)cc2)N2CCCN12 (centres undefined) was read as Sm TGR block -7.5%, FBPA Giardia inh 0.0%, Pf growth 48h -17.4%, Pf growth 96h inconclusive and HCMV inh -1.9.
`O=C(CSc1ccc2nnc(-c3cccnc3)n2n1)NCc1ccco1` gave Sm TGR block 31.6µM*, FBPA Giardia inh -13.0%, Pf growth 96h -17.3% and HCMV inh 47.3.
For CCOC(=O)C(C)Sc1ncc(OC)c(Sc2ccc(Cl)cc2)n1 (centres undefined) the results were Sm TGR block -21.1%, FBPA Giardia inh 1.3%, Pf growth 48h 36.8%, Pf growth 96h 28.8% and HCMV inh -2.0.
Screening CC1(C)CN2C(=S)N(c3ccccc3)C(c3ccccc3)N2C1 (centres undefined) returned Sm TGR block -1.0%, FBPA Giardia inh 2.3%, Pf growth 96h 8.28µM* and HCMV inh 8.2.
For COc1ccc(Br)cc1C1Nc2cccc3cccc(c23)N1 the results were Sm TGR block inconclusive, FBPA Giardia inh -27.9%, Pf growth 48h 0.0%, Pf growth 96h inconclusive and HCMV inh 9.1.
`CC(C)Oc1ccc(S(=O)(=O)N2CCCCC2)cc1NC(=O)C1=NN(c2ccccc2)C(=O)CC1` gave HCMV inh -22.4.
Screening Cc1ccc(OCC(=O)Nc2ccon2)c([N+](=O)[O-])c1 returned Sm TGR block inconclusive, Pf growth 48h 131.7%, Pf growth 96h 104.7% and HCMV inh 12.1.
Screening CC(C)c1ccccc1NC(=S)NC(C)c1ccccc1 (centres undefined) returned Sm TGR block 0.2%, FBPA Giardia inh 5.7%, Pf growth 48h inconclusive, Pf growth 96h inconclusive and HCMV inh -87.1*.
O=C(c1cc(-c2ccncc2)nc2ccccc12)N1CCN(c2ncccn2)CC1 was read as HCMV inh 6.5.
Screening Cc1ccc2c(c1)C1CN(C)CCC1N2S(=O)(=O)c1ccc(C(C)C)cc1 (centres undefined) returned Sm TGR block -8.3%, Pf growth 48h 4.65µM*, Pf growth 96h 7.38µM* and HCMV inh -7.0.
`CCOc1ccccc1CN1CCNC(=O)C1CC(=O)NCCc1ccccn1` (centres undefined) gave Sm TGR block inconclusive, FBPA Giardia inh -18.0%, Pf growth 48h -1.1%, Pf growth 96h inconclusive and HCMV inh 9.2.
CCCC1C(=O)Nc2ccccc2N1C(=O)c1ccc(C(C)(C)C)cc1 (centres undefined) was read as Sm TGR block 20.7%, FBPA Giardia inh 11.0%, Pf growth 48h inconclusive, Pf growth 96h 9.28µM* and HCMV inh 12.0.
COc1ccc(NC(=O)CN2C(=O)COc3ccc(S(=O)(=O)Nc4ccccc4)cc32)cc1 was read as Sm TGR block 3.5% and HCMV inh 9.6.
N#Cc1cccc(NC(=O)N2CC[C@@]3(CCCN(C(=O)c4cnccn4)C3)C2)c1 was read as FBPA Giardia inh -0.2%.
COC(=O)[C@]12CCCCC=C1N(CCc1ccc(OC)c(OC)c1)C(=O)[C@H](CC(=O)N1CCN(C(=O)C3CC3)CC1)C2 was read as HCMV inh -27.7.
Screening CN1CCc2nc(SCC(=O)Nc3ccc(F)cc3)c(C#N)cc2C1 returned Sm TGR block 28.2µM*, FBPA Giardia inh -20.1%, Pf growth 48h 29.4% and Pf growth 96h 4.5%.
`CC(C)CCNC(=S)Nc1ccc([N+](=O)[O-])cc1` gave Sm TGR block inconclusive, FBPA Giardia inh -0.4%, Pf growth 48h inconclusive, Pf growth 96h 18.1% and HCMV inh -98.3*.
`Cc1c(C)c2c(OCC(=O)Nc3ccc(CCO)cc3)cc3c(c2oc1=O)CCC(C)(C)O3` gave Sm TGR block 6.0%, FBPA Giardia inh -25.9%, Pf growth 48h 8.28µM*, Pf growth 96h 13.1µM* and HCMV inh 19.5.
